Test results: ChEMBL document CHEMBL4513216, “Probing the Open Global Health Chemical Diversity Library for Multistage-Active Starting Points for Next-Generation Antimalarials” (ACS Infect Dis, 2020)
The whole screen tested about 69,000 compounds, of which about 8,600 (12%) showed an effect of 50% or more. This is one part of a sample in which strong results are shown more often than they occur.

system: Plasmodium berghei; test: Screen against P. berghei liver stage (PbLuc), transformed with Luciferase, at 10uM; assay type: functional, HepG2; settings: tested at 10 uM

SMILES	INHIBITION
OC1(CNCCc2csc(-c3ncccn3)n2)CCNC1 (configuration not stated)	39.3%
CC(=O)N1CCC(c2nnc3ccc(C(=O)NC(C)C)cn23)C1 (configuration not stated)	42.6%
CCOC[C@@H]1CCC[C@@]12CN(Cc1nccs1)CCO2	35.8%
Cc1ccc2c(c1)c(C)cc(=O)n2CC(=O)O	10.775%
Cc1cc(C)cc(C(=O)Nc2cn[nH]c2)c1	7.77%
CN(CCO)C[C@@H]1CN(C(=O)c2cccc(OC(F)F)c2)C[C@@H]1CO	3.19%
O=C(c1ccco1)N1CCc2ncc(CN3CCOCC3)n2CC1	5.44%
O=c1c2cnc(N3CCCCC3)nc2ccn1-c1ccccc1	19.7%
CC[C@@H](c1ccccc1)n1c(CCN)n[nH]c1=O	39%
CCCc1noc(C2CC(=O)N(CCN(C)C)C2)n1 (configuration not stated)	20.9%
O=S(=O)(Cc1cccc(F)c1)Nc1cc(Cl)ccn1	11.9%
Cc1nc2ccc(S(=O)(=O)Nc3c(C)nn(CC(=O)O)c3C)cc2s1	34.7%
O=C(C1CCN(Cc2nc(-c3ccco3)no2)CC1)N1CCCC1	25.1%
CNc1cc(CNC(=O)c2ccnc(OC)c2)nc(-c2ccncc2)n1	32.3%
CN(C)CCN1CCN(Cc2cccc(C#N)c2)Cc2cccnc21	-4.32%
CS(=O)(=O)c1cncnc1C1CCCN(C(=O)NCc2ccccc2)C1 (configuration not stated)	-2.665%
O=C(O)[C@@H]1CN(C(=O)CCN2CCCCC2)C[C@H]1c1ccccc1	-24%
COCC(=O)NCc1cc(=O)n2c(n1)CN(Cc1cccs1)CCC2	25.8%
CN(C)Cc1cn2c(n1)CN(C(=O)Cc1ccsc1)CC2	-15.6%
COC(=O)c1cccn1C1CCN(Cc2ccccc2)CC1	56.1%
Cc1nnc2n1CCN(Cc1ncc(-c3ccc(F)cc3)o1)C2	46.1%
CN1CCOC(CNCC(=O)NCCCc2ccccc2)C1 (configuration not stated)	-17.8%

SMILES	INHIBITION
O=S(=O)(c1cccnc1)N1CCN(CC(O)c2ccccc2)CC1 (configuration not stated)	83.4%
COCCNC(=O)Cn1cc(OCc2ccccc2F)c(=O)cc1CO	10.5%
CN(CC(=O)Nc1cc(CC2CCCCC2)n[nH]1)S(C)(=O)=O	-37%
CCNc1cc2c(nn1)CCN(C(=O)CCc1c(C)noc1C)C2	1.78%
COCCCN1CC2(CCCCN2C(=O)c2ccsc2)CC1=O (configuration not stated)	20.7%
CS(=O)(=O)N1CCN(CC(=O)Nc2cccc(Cl)c2)CC1	6.83%
COc1cc(CNCCn2cc(C)cn2)cc2c1OCCO2	17.8%
Cc1cc(N2CCC(NC(=O)CCc3ccco3)CC2)nc(C)n1	38.7%
CC1CN(Cc2cccc(CNC3CCCC3)c2)CCO1 (configuration not stated)	37.4%
O=C1CC[C@H]2[C@H](CCN2c2ccccn2)N1CC1CCOCC1	12.7%
CC(=O)NCC(=O)N1CCC(c2cncc(Oc3cccnc3)n2)CC1	9.93%
CCOCC1c2c(ncn2C(C)C)CCN1C(C)C (configuration not stated)	10.5%
O=C1c2cccnc2OC(CN2CCOCC2)CN1Cc1cccs1 (configuration not stated)	15.4%
NC(=O)N1CCC2(CC1)CN(c1ccsc1)C(=O)CO2	54.6%
CCc1nc(CC)n(CC(=O)NCc2ccccc2C)n1	37.6%
CCc1noc(-c2cccc(NC(=O)C(C)(C)C)c2)n1	32.5%
Cn1c(=O)[nH]c(=O)c2c1nc1n2CC(c2ccc(Cl)cc2)O1 (configuration not stated)	7.92%
CC(C1CC1)N(C)C(=O)c1ccc(-n2ncc(C#N)c2N)cc1 (configuration not stated)	-61.4%
Cc1ccc(NCCCNc2nccc(-c3cn(C)nc3C)n2)nc1	51.2%
CCn1cc(-c2cc(-c3cc(CN(C)C)cs3)nc(N)c2C#N)c(C)n1	76.6%
CCOCCCOC(=O)c1ccc2c(c1)[nH]c(=O)n2C	-5.47%
Cc1cc(C)cc(C(=O)N2CCN(C(=O)N(C)C)CC2(C)C)c1	18.6%

SMILES	INHIBITION
CCN(CC)S(=O)(=O)N(C)Cc1ccncc1	69.7%
CCS(=O)(=O)CC(C)N(C)C(=O)COc1ccccc1C#N (configuration not stated)	-29.7%
O=C(Cc1ccsc1)N1CCCC(c2cc(C(F)F)n3ncnc3n2)C1 (configuration not stated)	28%
CC(=O)N1CCCC1c1nnc2n1CCCCC2 (configuration not stated)	-2.37%
Cc1cc(C(=O)N2CCN(Cc3ccsc3)CC2)n(C)n1	-3.2%
C[C@@H]1C(=O)NC[C@H]2CN(Cc3ccc4c(c3)OCO4)C[C@H]21	30.9%
Fc1ccccc1CN1CCCC2(CCN(c3ncccn3)C2)C1 (configuration not stated)	74.9%
O=C(C1CCOC1)N1CCC2(CC1)Cc1ccccc1CNC2=O (configuration not stated)	2.26%
Cc1nn(C)c2c(=O)n(Cc3ccc(Cl)cc3)nnc12	48.25%
O=C(c1ccncc1)N1CCC2(CCCN(c3ncc(F)cn3)C2)C1 (configuration not stated)	40.3%
CCCC(=O)N(CCCN1CCOCC1)c1nc2c(F)cccc2s1	32.1%
CC(C)c1csc(C(=O)N2CCCC(Cn3cc(CO)nn3)C2)n1 (configuration not stated)	40.3%
Cc1ccc(Nc2nccc(C3CCN(CC(N)=O)C3)n2)nc1 (configuration not stated)	88.1%
O=C(Nc1cnccn1)[C@@H]1COC[C@H]2CN(C3CCC3)C[C@H]21	24.9%
Cn1cccc1CN1CCC2(CCCN(C(=O)c3cccnc3)C2)CC1	-43.1%
CCNC(=O)c1ccc(NC2CCOC3(CCCC3)C2)nn1 (configuration not stated)	24.6%
CC(C)NS(=O)(=O)c1cc(C(=O)O)cc(-c2ccccc2F)c1	-108%
COc1ccc(F)c(-c2ncccc2C(=O)N2C[C@@H]3CC[C@H]2C3)c1	39%
CCN(Cc1cccc(F)c1)Cc1nc2c(cnn2C)c(=O)[nH]1	3.73%
CCN1Cc2cc3c(cc2NCCC1=O)OCO3	64.6%
Cc1cc(C(=O)NCc2ccccc2CN(C)Cc2ccco2)on1	77.2%
Cn1cc(CN2CCOC(c3cccc(-c4cccc(F)c4)n3)C2)cn1 (configuration not stated)	23.9%

SMILES	INHIBITION
Cc1ccc(N2CC3(COCCN(Cc4ccncc4)C3)OCC2=O)s1 (configuration not stated)	-36%
COc1cc(C)c(S(=O)(=O)NCc2cccnc2N(C)C)c(C)c1	61.7%
Cc1noc(C)c1CN1CCc2ncnc(-c3cccnc3)c2CC1	25.8%
CNC(=O)C1CCC2(CCN(c3ncc(C)cn3)CC2)CO1 (configuration not stated)	11.3%
COCc1nc(CNc2cccc(-c3nc(C)c(C)o3)c2)cs1	65.3%
Cc1nc(C)c(C(=O)N2CCc3ccc(F)cc3C2C)o1 (configuration not stated)	-11.6%
COCc1noc(CN2CC(Cc3ccccc3)CC2=O)n1 (configuration not stated)	-23.3%
O=C(OCc1ccccc1)c1cccc(NC(=O)C2COCCO2)c1 (configuration not stated)	7.44%
O=C(NCc1ccco1)Nc1cccc(S(=O)(=O)C(F)F)c1	42.4%
CN(C)C1CCN(C(=O)c2cc(-c3ccn(C)n3)n3ccccc23)CC1	62.9%
Cc1csc2c(N3CCC(NCCCc4cnn(C)c4)CC3)ncnc12	31.6%
CN(Cc1ccc(-n2cccn2)cc1)c1nc(N)nc2c1CCNCC2	45%
CC1CCN(CCCNC(=O)C2CCCCC2)CC1	-32.3%
CC(C)NC(=O)C1CCc2nnc(C(C)(C)C)n21 (configuration not stated)	-15.5%
CC1CN(CC2CCCCC2)CCN1c1ccc2nncn2n1 (configuration not stated)	89.3%
Cc1nc2c(c(NC3CC3)n1)CCN(C(=O)C1(C#N)CC1)CC2	68.4%
CC1CN(Cc2cccc(C#N)c2)CCN1c1ccc2nncn2n1 (configuration not stated)	53.5%
Cc1nc(-c2cc(C(=O)NCCN3CCOCC3)c3ccccn23)cs1	-11.6%
COc1ccc(OCCN(C)CCCn2cnc3c(N)ncnc32)cc1	10.6%
CC(C)(C)OC(=O)N[C@H]1CCN(c2cncc(Br)c2)C1	22%
c1cnc(N2CCC(NCc3cnc(C4CCC4)s3)CC2)nc1	-22%
O=C1COc2cc(C(=O)NS(=O)(=O)c3cc(Cl)ccc3Cl)ccc2N1	37.4%

SMILES	INHIBITION
Cc1[nH]ncc1C(=O)N1CCCN(Cc2nccn2C(C)C)CC1	53.65%
CNC(=O)[C@H]1CC[C@@H]2[C@@H](CCN2c2ncccn2)O1	47.5%
CCSCc1cccc(NC(=O)N(C)Cc2ncnn2C)c1	59.7%
COc1ccc2c(c1)C(=O)NC1(CC2)CCN(Cc2ccc(F)cc2)C1 (configuration not stated)	13.621%
Cc1cc(C)cc(OCCN(C)C(=O)NC(C)c2nncn2C)c1 (configuration not stated)	21.5%
Cc1cc(C)n(CCNCc2cc(-c3ccccc3)c[nH]c2=O)n1	7.43%
CC1CN(C)CCN1CC(=O)NCCOc1cccc(F)c1 (configuration not stated)	22.007%
CCn1cc(CN2CCCN(C(=O)c3sccc3C#N)CC2)cn1	24%
COC(=O)CC1CCCCN1CC(=O)Nc1ccc(F)cc1Cl (configuration not stated)	62.4%
Cc1ccc(N2CCCC(NCc3nnc(-c4ccco4)o3)C2)nn1 (configuration not stated)	11.94%
C=c1ccoc1=C1NN=C(CNC2CCCN(c3cccnn3)C2)O1 (configuration not stated)	56.05%
Cc1ccc(NC(=O)c2nc3c(s2)CCCN3C(=O)C2CC2)cn1	-0.804%
CCS(=O)(=O)N1C[C@@H](OCc2cccnc2)[C@H]2OCCC[C@H]21	44.9%
COc1ccccc1C(=O)NC(c1ccccn1)C1CCC(CN)CC1 (configuration not stated)	44.1%
CC(C)Nc1ncnc2c1CCN(C(=O)c1ccncc1F)CC2	53.5%
CCOC(=O)CSc1nnc(C(N)CC(C)C)o1 (configuration not stated)	-28.4%
O=C(NCCCC(=O)N1Cc2ccccc2C1)NCc1ccsc1	23.5%
O=C(c1ccncn1)N1C[C@@H]2CN(Cc3cccnc3)CCO[C@@H]2C1	17.5%
Cn1cc(S(=O)(=O)NCc2ccsc2)cn1	-17.8%
